Here are results for five compounds from PubChem BioAssay (NCATS).

Several values for one entry are separate records, joined by “and”; a condition that tells them apart may be missing. Equal values may be shown once. Records with an inconclusive call do not appear. Activity calls are given as the source filed them. Unless noted, the call rests on the fitted dose curve; in most records, active means well fitted curve in the direction sought with a large enough effect; inconclusive means small, poorly fitted or top-dose-only effect, or another doubt; inactive means no such curve, though single readings can be large; an effect the other way counts as inactive or inconclusive.

Test [1] is described as follows: qHTS assay for small molecule antagonists of peroxisome proliferator-activated receptor delta signaling (AID 588535; active means well fitted inhibition curve with a large enough effect in the signal ratio, with a control signal flat, not every such curve was filed as active; the % refers to the signal ratio;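 on max response: cells co-treated with a PPAR-delta agonist as stimulator during compound exposure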). Conditions: HEK293T PPARd-UAS-bla, beta-lactamase FRET ratio, 18 h; 460 nm channel. The gist of the method:
(§1)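 Beta-lactamase reporter read-out (405 nm excitation, 460/530 nm emission) after CCF4 loading for 2 hrs at RT. HEK293T PPAR-delta-UAS-bla cells, 2% charcoal/dextran FBS, compounds for 18 hrs at 37 C. Hill fit gave IC50 and efficacy.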

For test [2], the target named is Peroxisome proliferator-activated receptor delta (Homo sapiens) (UniProt Q03181). The description is as above. Conditions: HEK293T PPARd-UAS-bla, beta-lactamase FRET ratio, 18 h; series mostly up to 76.7 µM. The gist of the method:
as §1

The target of test [3] is Peroxisome proliferator-activated receptor gamma (Homo sapiens) (UniProt P37231). As to the kind of experiment: qHTS assay for small molecule agonists of peroxisome proliferator-activated receptor gamma signaling (AID 588536; active means well fitted curve in the direction sought with a large enough effect in the signal ratio, with a control signal flat, not every such curve was filed as active; the % refers to the signal ratio). The note with it: HEK293 PPARg-UAS-bla, beta-lactamase ratio, 16 h, percent of rosiglitazone response, DMSO as zero; series mostly up to 76.7 µM. The method in brief: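 Using GeneBLAzer HEK293 cells, response was quantified by CCF4 fluorescence and normalized between basal DMSO (0%) and rosiglitazone 2 uM (100%); curves yielded half-maximal stimulation concentration and efficacy.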
Peroxisome proliferator-activated receptor gamma (Homo sapiens), sequence (P37231 whole entry, looked up): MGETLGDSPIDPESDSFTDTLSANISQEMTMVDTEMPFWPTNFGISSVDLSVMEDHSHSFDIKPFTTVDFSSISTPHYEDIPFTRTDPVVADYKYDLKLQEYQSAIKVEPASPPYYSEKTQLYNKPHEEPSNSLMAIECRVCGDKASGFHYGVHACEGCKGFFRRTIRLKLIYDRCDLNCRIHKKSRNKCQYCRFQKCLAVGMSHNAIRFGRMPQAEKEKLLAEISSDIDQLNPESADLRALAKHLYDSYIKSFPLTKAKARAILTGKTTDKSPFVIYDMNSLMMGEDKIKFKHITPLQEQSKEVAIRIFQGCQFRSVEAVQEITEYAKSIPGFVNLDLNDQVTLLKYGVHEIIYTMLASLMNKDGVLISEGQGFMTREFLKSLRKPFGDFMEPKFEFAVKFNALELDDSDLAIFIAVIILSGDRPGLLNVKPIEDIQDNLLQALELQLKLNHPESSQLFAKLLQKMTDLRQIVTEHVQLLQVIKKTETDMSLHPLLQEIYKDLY
(In qHTS, concentration-response curves come from the screen itself.)

Test [4] has as its target Vitamin D3 receptor (Homo sapiens) (UniProt P11473). In words: qHTS assay for small molecule antagonists of vitamin D receptor signaling (AID 588541; calls by dose curve;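 further: receptor activated by calcitriol during compound treatment; on the % scale 0 is the no-effect control and ±100 the full control effect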). The note with it: HEK293T VDR-UAS-bla, beta-lactamase ratio, antagonist mode; series mostly up to 76.7 µM. The method in brief: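 VDR-UAS-bla HEK293T cells in 2% charcoal-stripped FBS were stimulated with 1-alpha,25-dihydroxyvitamin D3 (3 nM final) plus compound for 16 h at 37 C. The beta-lactamase CCF4 readout was normalized to 50 nM agonist and DMSO, and Hill fits gave IC50.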

The target is the same in test [5]. In words: qHTS assay for small molecule agonists of vitamin D receptor signaling (AID 588543; calls by dose curve). Conditions: HEK293T VDR-UAS-bla, beta-lactamase ratio, 16 h; series mostly up to 76.8 µM. The gist of the method: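 Agonist-mode beta-lactamase reporter: HEK293T VDR-UAS-bla cells in charcoal-stripped 2% FBS, compound series 16 h 37 C, CCF4 2 h RT. EC50 from Hill fit, scaled against DMSO and 50 nM calcitriol control.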

The nature of test [6]: qHTS assay for small molecule agonists of retinoid X receptor alpha signaling (AID 588544; calls by dose curve). The note with it: HEK293T RXRa-UAS-bla, beta-lactamase reporter, 18 h; 530 nm emission.
Test [7] deals with Retinoic acid receptor RXR-alpha (Homo sapiens) (UniProt P19793). The test is described as above. The note with it: HEK293T RXRa-UAS-bla, beta-lactamase reporter, 18 h; series mostly up to 76.7 µM.
Retinoic acid receptor RXR-alpha (Homo sapiens), sequence (P19793 whole entry, looked up): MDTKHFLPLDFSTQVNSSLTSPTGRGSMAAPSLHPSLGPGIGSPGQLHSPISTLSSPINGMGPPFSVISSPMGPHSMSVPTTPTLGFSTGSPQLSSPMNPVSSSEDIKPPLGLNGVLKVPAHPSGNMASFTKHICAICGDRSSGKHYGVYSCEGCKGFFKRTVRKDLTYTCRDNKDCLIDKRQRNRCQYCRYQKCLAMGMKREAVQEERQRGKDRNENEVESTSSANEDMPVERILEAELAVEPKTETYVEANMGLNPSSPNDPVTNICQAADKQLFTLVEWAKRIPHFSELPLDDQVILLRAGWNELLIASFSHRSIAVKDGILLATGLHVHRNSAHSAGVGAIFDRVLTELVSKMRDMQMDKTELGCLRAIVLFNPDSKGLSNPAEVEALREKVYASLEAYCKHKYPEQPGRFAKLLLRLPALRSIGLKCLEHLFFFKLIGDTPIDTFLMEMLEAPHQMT
Test [8] concerns the target Thyroid hormone receptor beta (Homo sapiens) (UniProt P10828). As to the kind of experiment: qHTS assay for small molecule agonists of thyroid hormone receptor beta signaling (AID 588545; calls by dose curve). The note with it: TR-UAS-bla GripTite HEK 293, beta-lactamase ratio, agonist mode, 18 h; series mostly up to 76.7 µM. The method in brief:
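Agonist activity was read as beta-lactamase CCF4 fluorescence (405 ex, 460/530 em), scaled between DMSO (0%) and 10 nM T3 (100%), then Hill-fitted for EC50 and efficacy. HEK 293 TR-UAS-bla cells in 2% charcoal/dextran FBS medium were exposed 18 h at 37 C.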

A short description of test [9]: qHTS assay for small molecule antagonists of retinoid X receptor alpha signaling (AID 588546; active means well fitted inhibition curve with a large enough effect in the signal ratio, with a control signal flat, not every such curve was filed as active; the % refers to the signal ratio;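 further: cells stimulated with 9-cis-retinoic acid as agonist; on the % scale 0 is the no-effect control and ±100 the full control effect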). Conditions: HEK293T RXRa-UAS-bla, beta-lactamase ratio, antagonist mode; measured here: W530 green channel, cytotoxicity proxy. The method in brief: (§2)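 Beta-lactamase reporter inhibition, read as CCF4 fluorescence ratio (ex 405, em 460/530 nm) after 2 h at RT. HEK293T UAS-bla cells, 2500/well, were stimulated with 9-cis-RA at 500 or 100 nM final alongside test compound for 18 h at 37 C.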

Test [10] concerns the target Retinoic acid receptor RXR-alpha (Homo sapiens) (UniProt P19793). The test is described as above. The note with it: HEK293T RXRa-UAS-bla, beta-lactamase ratio, antagonist mode. The gist of the method:
as §2

The target of test [11] is Peroxisome proliferator-activated receptor alpha (Homo sapiens) (UniProt Q07869). As to the kind of experiment: qHTS assay for small molecule agonists of the peroxisome proliferator-activated receptor alpha (PPARalpha) signaling pathway (AID 651778). Further: % of control where 0% means no effect. Conditions: PathHunter PPARalpha complementation, chemiluminescence, 6 h; max response: stronger effect = higher value. The method in brief:
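Enzyme-fragment complementation assay in which ligand-bound PPARalpha translocates and forms an active enzyme that generates chemiluminescence. Cells were plated overnight, exposed to compound for 6 hr at 37 C, and then given detection reagent for 60 min at room temperature.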

The nature of test [12]: qHTS assay for small molecule agonists of the antioxidant response element (ARE) signaling pathway measured by Nrf2-dependant transcriptional activity (AID 720636; active means well fitted curve in the direction sought with a large enough effect in the repeat runs; an effect the other way counts as inactive or inconclusive; further: % of control where 0% means no effect). The note with it: ARE-luc HepG2, Nrf2 luciferase reporter, 16 h; series mostly up to 92.4 µM. The gist of the method: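 Nrf2-dependent transcription is measured in ARE-luc HepG2 cells: compound is applied for 16 hr at 37 C after a 6 hr attachment period, and luciferase activity is quantified by luminescence using ONE-Glo.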

The nature of test [13]: qHTS assay for small molecule agonists of the antioxidant response element (ARE) signaling pathway measured by Nrf2-dependant transcriptional activity - cell viability counter screen (AID 720653; active means well fitted curve in the direction sought with a large enough effect in the repeat runs; an effect the other way counts as inactive or inconclusive; further: on the % scale 0 is the no-effect control and ±100 the full control effect). The note with it: ARE-bla HepG2 viability, CellTiter-Glo ATP luminescence, 16 h; max response: stronger effect = lower value. The method in brief: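 ARE-bla HepG2 cells treated with compounds for 16 h at 37C; this counter screen measures viability as intracellular ATP by CellTiter-Glo luminescence after 30 min at room temperature.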

Test [14] is described as follows: qHTS assay for cell viability of HEK293 cells (AID 743288). Further: on the % scale 0 is the no-effect control and ±100 the full control effect; nearly all actives have a fitted effect of over 50% in size. Conditions: ATP luminescence (CellTiter-Glo), 18 h; max response: stronger effect = lower value. The gist of the method:
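Readout is luciferase-coupled ATP content (CellTiter-Glo luminescence, 30 min room temperature) as a measure of metabolically competent cells. Parental HEK293 cells were plated 5 h or more before compound addition, then treated 18 h at 37 C.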

A short description of test [15]: qHTS assay for cell viability of the p53RE-bla HCT-116 cell line (AID 743292). Further: on the % scale 0 is the no-effect control and ±100 the full control effect; nearly all actives have a fitted effect of over 55% in size. Conditions: p53RE-bla HCT-116 viability, ATP luminescence, 16 h; series mostly up to 95 µM. The gist of the method: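 ATP-based luminescence, 16 h compound exposure at 37 C, p53RE-bla HCT-116 cells at 4,000/well.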
Test [16] deals with Nuclear receptor subfamily 1 group I member 2 (Rattus norvegicus) (UniProt Q9R1A7). As to the kind of experiment: qHTS assay for small molecule activators of the rat pregnane X receptor (rPXR) signaling pathway (AID 651751; call rule not given here; further: 0% is about no effect). The note with it: rPXR reporter cells, luciferase (One-Glo), 24 h.
Nuclear receptor subfamily 1 group I member 2 (Rattus norvegicus), sequence (Q9R1A7 whole entry, looked up): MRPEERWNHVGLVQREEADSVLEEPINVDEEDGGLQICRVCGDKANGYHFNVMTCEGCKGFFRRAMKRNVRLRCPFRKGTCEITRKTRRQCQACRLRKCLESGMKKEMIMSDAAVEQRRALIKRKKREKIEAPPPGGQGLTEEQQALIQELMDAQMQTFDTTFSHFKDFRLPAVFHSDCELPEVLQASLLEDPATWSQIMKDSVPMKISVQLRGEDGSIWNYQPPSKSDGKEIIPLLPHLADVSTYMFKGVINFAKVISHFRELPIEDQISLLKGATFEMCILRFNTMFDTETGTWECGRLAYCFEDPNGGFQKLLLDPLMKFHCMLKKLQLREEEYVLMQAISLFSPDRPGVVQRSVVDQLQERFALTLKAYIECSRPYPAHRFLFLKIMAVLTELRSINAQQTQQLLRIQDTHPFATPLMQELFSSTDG
The nature of test [17]: qHTS assay for small molecule activators of the human pregnane X receptor (PXR) signaling pathway (AID 720659; call rule not given here; further: 0% is about no effect). The note with it: DPX-2 HepG2 CYP3A4-luciferase, 24 h; series mostly up to 92.3 µM.
A short description of test [18]: qHTS assay for small molecule activators of the p53 signaling pathway (AID 651743; active means well fitted activation curve with a large enough effect in the signal ratio, not every such curve was filed as active; the % refers to the signal ratio; further: % of control where 0% means no effect). The note with it: HCT-116 p53RE-bla, beta-lactamase FRET ratio, 16 h; activation: stronger effect = higher value. The gist of the method: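 Reporter: beta-lactamase driven by p53 response elements, stably integrated in HCT-116 cells. Cells seeded at 4,000/well, 5 h preincubation, compound (DMSO) 16 h at 37 C; B/G FRET substrate 2 h RT; fluorescence intensity read.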

A short description of test [19]: qHTS assay for environmental chemicals that activate the Aryl hydrocarbon Receptor (AhR) signaling pathway (AID 651777). Further: % of control where 0% means no effect; nearly all actives have a fitted effect of over 15% in size. The note with it: 1A2-DRE human hepatoma cells, luciferase, 24 h; activation: stronger effect = higher value. The gist of the method: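 Reporter gene assay: hepatoma cells with DRE/CYP1A2-luciferase, 24 hr compound incubation at 37 C, 5% CO2, luminescence after One-Glo (30 min, RT).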

A short description of test [20]: qHTS assay for small molecule activators of the nuclear factor-kappa B (NF-kB) signaling pathway (AID 651749; active means well fitted activation curve with a large enough effect in the signal ratio; the % refers to the signal ratio; further: % of control where 0% means no effect). Conditions: NF-kB-bla ME-180 cells, beta-lactamase FRET ratio, 16 h; activation: stronger effect = higher value. The gist of the method: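 NF-kB-bla ME-180 cells, 2,000/well; 23 nL compound or DMSO pinned; 16 hr, 37C/5% CO2; beta-lactamase FRET read-out.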

Peroxisome proliferator-activated receptor alpha (Homo sapiens), sequence (Q07869 whole entry, looked up, the tested form may be a part): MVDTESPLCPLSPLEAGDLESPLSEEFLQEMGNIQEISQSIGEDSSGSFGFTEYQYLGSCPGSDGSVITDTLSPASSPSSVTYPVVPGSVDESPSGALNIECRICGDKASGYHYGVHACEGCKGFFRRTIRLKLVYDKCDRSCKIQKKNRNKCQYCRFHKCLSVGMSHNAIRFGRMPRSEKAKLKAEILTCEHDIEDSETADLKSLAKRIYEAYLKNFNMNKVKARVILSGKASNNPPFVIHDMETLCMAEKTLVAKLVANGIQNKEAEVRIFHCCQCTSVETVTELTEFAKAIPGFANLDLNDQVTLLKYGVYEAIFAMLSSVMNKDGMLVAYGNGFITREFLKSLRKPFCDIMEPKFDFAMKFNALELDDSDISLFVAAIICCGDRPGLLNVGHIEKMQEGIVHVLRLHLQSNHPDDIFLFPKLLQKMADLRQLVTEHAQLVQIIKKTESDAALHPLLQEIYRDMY
Peroxisome proliferator-activated receptor delta (Homo sapiens), sequence (Q03181 whole entry, looked up): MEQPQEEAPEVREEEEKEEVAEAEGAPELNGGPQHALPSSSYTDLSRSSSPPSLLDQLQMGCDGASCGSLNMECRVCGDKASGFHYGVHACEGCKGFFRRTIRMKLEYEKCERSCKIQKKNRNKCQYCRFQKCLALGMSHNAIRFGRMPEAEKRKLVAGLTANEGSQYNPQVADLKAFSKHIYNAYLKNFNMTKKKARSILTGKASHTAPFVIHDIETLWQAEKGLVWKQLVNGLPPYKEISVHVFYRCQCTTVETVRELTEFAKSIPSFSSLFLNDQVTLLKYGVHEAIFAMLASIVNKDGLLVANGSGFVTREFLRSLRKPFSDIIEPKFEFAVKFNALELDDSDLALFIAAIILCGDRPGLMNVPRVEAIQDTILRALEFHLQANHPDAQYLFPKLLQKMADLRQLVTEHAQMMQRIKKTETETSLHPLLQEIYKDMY
Vitamin D3 receptor (Homo sapiens), sequence (P11473 whole entry, looked up): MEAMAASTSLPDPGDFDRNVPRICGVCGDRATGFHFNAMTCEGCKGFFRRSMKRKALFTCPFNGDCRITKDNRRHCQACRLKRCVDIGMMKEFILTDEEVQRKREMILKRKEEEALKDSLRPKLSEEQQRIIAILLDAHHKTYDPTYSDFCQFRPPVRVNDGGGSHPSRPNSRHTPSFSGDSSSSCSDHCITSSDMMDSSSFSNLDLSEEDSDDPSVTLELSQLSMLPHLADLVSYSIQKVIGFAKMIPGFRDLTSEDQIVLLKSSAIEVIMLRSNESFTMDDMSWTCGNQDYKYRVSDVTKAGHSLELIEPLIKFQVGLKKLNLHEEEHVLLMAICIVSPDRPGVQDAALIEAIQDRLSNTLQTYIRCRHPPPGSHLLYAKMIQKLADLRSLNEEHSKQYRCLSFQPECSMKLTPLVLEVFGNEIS
Thyroid hormone receptor beta (Homo sapiens), sequence (P10828 whole entry, looked up): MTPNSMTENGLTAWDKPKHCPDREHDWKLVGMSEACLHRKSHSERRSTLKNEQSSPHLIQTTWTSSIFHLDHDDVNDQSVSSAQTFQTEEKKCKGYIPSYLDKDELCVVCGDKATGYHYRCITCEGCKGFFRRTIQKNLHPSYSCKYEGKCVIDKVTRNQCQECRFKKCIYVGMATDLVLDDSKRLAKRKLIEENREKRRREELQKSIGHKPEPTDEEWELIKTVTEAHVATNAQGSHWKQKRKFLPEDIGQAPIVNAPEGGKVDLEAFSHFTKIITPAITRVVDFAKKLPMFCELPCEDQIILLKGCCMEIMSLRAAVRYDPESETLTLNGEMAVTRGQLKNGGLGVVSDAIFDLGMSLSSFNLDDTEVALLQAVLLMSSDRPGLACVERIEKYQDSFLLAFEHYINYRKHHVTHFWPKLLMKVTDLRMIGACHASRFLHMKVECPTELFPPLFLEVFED

As to `C1CCC2(CCCCO2)OC1`, the max response in test [1] was 51.5%; in test [6] it was -20.2%; in [9], -9.54%; in test [10], -3.1% (inactive); in test [11] it was 0.092% (inactive); in test [13] it was 2.39% (inactive). Also, the max response in [14] is 3.07% (inactive); in test [16] it was -2.06% (inactive). The Potency result in test [2], in test [4], in [7], in test [8], in test [12] and in test [15] was “inactive” throughout. In addition, the result in test [3], in [5] and in test [17] was inactive.

Take `CCCCCCCCCCCCCCCC`: the max response was 55.6% in test [1]; 0.581% in test [6]; -21.5% in test [9]; -1.47% (inactive) in test [10]; 0.236% (inactive) in test [11]; -4.36% (inactive) in test [13]. Also, the max response in [14] was -2.82% (inactive); in test [16] it was 1.98% (inactive). Further, the Potency entry in test [2], in test [7], in test [8], in test [12] and in [15] was “inactive” each time. In addition, the outcome in [3] and in test [17] was inactive. Also, the activation in [18] is -5.95% (inactive); in test [19], 0.0152% (inactive).

Take `CC(=O)CC(=O)Nc1ccc(C)cc1C`: the outcome in test [3] and in test [17] was inactive. The Potency entry in test [8], in test [12] and in [15] was “inactive” throughout. Further, the values for the activation in test [18], in test [20] and in test [19] were -5.45% (inactive), 0.179% (inactive) and 0.555% (inactive), respectively. The max response is -1.32% (inactive) in test [11], -2.61% (inactive) in [13], -7.21% (inactive) in test [14] and -1.86% (inactive) in test [16].

With `CC(C)Nc1nc(N)nc(Cl)n1`, the max response is 2.88% and -10.4% in test [1]; 2.38% and -17.2% in [6]; -2.6% and -6.07% in test [9]; -9.99% (inactive) and -17.3% (inactive) in [10]; -0.394% (inactive) and -2.37% (inactive) in [11]; -6.9% (inactive) and -10.3% (inactive) in [13]. Further, the max response was -6.34% (inactive) and -4.35% (inactive) in test [14]; 4.66% (inactive) and -2.32% (inactive) in [16]. For the same compound, the Potency entry in [2], in [4], in [7], in [8], in [12] and in [15] was “inactive” throughout. Further, the result in [3], in test [5] and in [17] was inactive. Also, the activation in test [18] was -1.43% (inactive) and -0.514% (inactive); in test [20], 0.272% (inactive) and 0.556% (inactive).

Turning to `CCC(C)OC(=O)N1CCCCC1CCO` (stereo not drawn), the max response in test [1] is 49.3%; in test [6] it was -14.7%; in test [9], -13%; in test [10] it was 3.95% (inactive); in [11] it was -1.06% (inactive); in test [13], -23.7% (inactive). Further, the max response in test [14] is -6.27% (inactive); in test [16], -1.56% (inactive). Moreover, the Potency result in test [2], in test [4], in test [7], in test [8], in [12] and in test [15] was “inactive” throughout. For the same compound, the result in [5] and in [17] was inactive. Also, the activation in test [20] is -1.57% (inactive); in [19], 1.16% (inactive).
